PLK1 PBD inh: PLK1 (human) polo-box domain binding inhibition | 360,000 tested, 2.8% active | P53350 | Plk1 PBD binding of FITC phosphopeptide, fluorescence polarization | Potency, µM, for inactives: max response, negative = inhibition, hits mostly inhibitors; note: series mostly up to about 57 µM; nearly all actives have a fitted effect of over 65% in size
VDR inhibitor: vitamin D3 receptor (human) inhibition; VDR-SRC2-3 peptide fluorescence polarization, 2 h; Potency, µM, for the others: max response, negative = inhibition, most hits filed as inhibitors; 400,000 tested, 0.93% active
Target sequence (P11473 whole entry, looked up): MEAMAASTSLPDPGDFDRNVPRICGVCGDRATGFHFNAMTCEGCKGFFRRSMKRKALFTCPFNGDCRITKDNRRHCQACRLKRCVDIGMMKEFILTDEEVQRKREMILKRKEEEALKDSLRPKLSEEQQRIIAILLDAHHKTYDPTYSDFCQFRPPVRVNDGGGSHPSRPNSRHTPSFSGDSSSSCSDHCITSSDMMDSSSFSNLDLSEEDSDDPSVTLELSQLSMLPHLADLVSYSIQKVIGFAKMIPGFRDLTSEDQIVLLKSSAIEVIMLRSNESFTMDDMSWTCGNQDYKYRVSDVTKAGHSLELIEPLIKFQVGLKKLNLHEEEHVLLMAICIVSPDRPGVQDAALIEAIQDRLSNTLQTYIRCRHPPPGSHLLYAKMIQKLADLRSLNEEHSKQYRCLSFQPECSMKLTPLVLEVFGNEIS
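The screen uses fluorescence polarization to detect compounds that interfere with recruitment of the SRC2-3 coactivator peptide to VDR; plates are read after 2 h at room temperature.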
Sfp inh: Sfp phosphopantetheinyl transferase inhibition | Biochemical Sfp PPTase activity, qHTS | 310,000 tested, 3.5% active | Potency, µM, inactives show largest response in the series, negative = inhibition, most hits filed as inhibitors | Q9F4F7;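 note: the enzyme is Sfp with the accession as filed and its product quenches rhodamine fluorescence; 0% = enzyme reaction without inhibitor and -100% = no enzyme wells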
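After 15 min at room temperature with compound, 15 nM Sfp received 5 uM rhodamine-CoA plus 12.5 uM BHQ-2-ybbR (50 mM Hepes pH 7.6, 10 mM MgCl2). Rate came from the fluorescence difference over 30 min, ex 525/em 598 nm.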
ALOX12 inh: blocks human arachidonate 12S-lipoxygenase | P18054 | purified 12hLO, xylenol orange hydroperoxide absorbance | Potency, µM (top dose mostly 108 µM), without a hit: at the top dose activity change, negative = inhibition, hits mostly inhibitors | 580,000 tested, 1.1% active | AID 1671190
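Purified human 12hLO at 150 nM in 25 mM Hepes, 0.01% Triton X-100, pH 7.0, preincubated 15 min at room temperature with compound. Reaction started with 40 uM arachidonic acid, 30 min at room temperature. Hydroperoxide measured by Fe-xylenol orange, 573/405 nm absorbance ratio.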
* = called active by the depositor; ? = inconclusive; . = no result shown; [ ] = dose if it differs, or a comment. In the library only some 4.2% were active in any assay of this set; here they are far more common. Calls come from the whole dose curve; as a rule, active = well fitted curve in the direction sought with a large enough effect; inconclusive = small, poorly fitted or top-dose-only effect, or another doubt; inactive = no such curve, though single readings can be large; an effect the other way counts as inactive or inconclusive. Unless noted, % is set by controls: 0 for no effect and ±100 for the full control effect; potency is the fitted concentration of half-maximal effect.

SMILES	PLK1 PBD inh	VDR inhibitor	Sfp inh	ALOX12 inh
S=c1[nH]nc(-c2cc(-c3ccco3)[nH]n2)n1-c1ccccc1	-17.2%	-3.7%	89.1µM*	22.4µM*
O=C(CSc1oc(-c2ccccc2)nc1S(=O)(=O)c1ccc(Cl)cc1)NC1CCCCC1	.	-5.6%	.	-27.1%
CCOC(=O)c1ccccc1NC(=O)c1cn(CC)c2nc(C)ccc2c1=O	26.7µM*	?	2.3%	15.1%
CCN(CC)c1ccc2cc(-c3nc4ccccc4[nH]3)c(=O)oc2c1	26.7µM*	-4.9%	8.6%	.
COc1ccc(C2=CC(c3sccc3C)n3nnnc3N2)cc1 (configuration not stated)	-5.2%	-6.1%	50.1µM*	-26.3%
O=C(Nc1ccc2c(c1)OCO2)c1cc2ncc(Br)cn2n1	11.9µM*	-6.7%	-6.5%	?
CCCCN(Cc1ccco1)S(=O)(=O)c1ccc(-c2ccc(=O)[nH]n2)s1	23.8µM*	-15.7%	?	-28.6%
Cc1nc(CS(=O)(=O)c2ccccc2)cc(N2CCOCC2)n1	2.99µM*	-25.7%	3.4%	136.5%
CCc1cccc(NS(=O)(=O)c2ccc3c(c2)NC(=O)CO3)c1	-14.6%	-6.2%	15.4%	-19.2%
Cc1noc(-c2ccc(OC3CN(C(=O)c4cc(F)ccc4F)C3)cc2)n1	.	.	.	44.0%
CC(C)(C)[C@@H]1COC(=O)[C@H](Cc2ccc(F)cc2)C/C=C\C[C@H](CC(=O)N(CCO)Cc2ccccc2)C(=O)N1	-3.7%	0.8%	.	-11.8%
COc1ccc(Cl)cc1NC(=S)Nc1cccnc1	-20.2%	22.0%	25.1µM*	-3.5%
O=C(NC(=S)Nc1ccccc1Br)C1CC1	-8.1%	23.0%	.	-22.4%
CCNC(=O)c1cc(-c2ccc(OC)cc2OC)nc2ccccc12	.	.	.	8.91µM*
CC(C)(C)OC(=O)N1CCC(CC2CC(c3cccc(Br)c3)=NO2)(C(=O)NCC2CCCCC2)CC1 (configuration not stated)	-0.4%	-2.0%	7.9%	-4.2%
COC(=O)C(CC(=O)c1ccc(C)cc1)n1nc(C)cc1C (configuration not stated)	-4.5%	-14.1%	-1.4%	-24.6%
c1cc2c(cc1C1CCCCC1)c1c3n2CCCNC3CCC1 (configuration not stated)	-1.0%	6.5%	31.6µM*	?
O=C(O)c1cc2cc(Cl)cc(Cl)c2oc1=O	?	-5.0%	-15.6%	-9.5%
O=C(O)/C=C\C(=O)Nc1cccc(C(=O)Nc2cccc(O)c2)c1	23.8µM*	5.1%	3.5%	?
COc1cc(/C=C2\C(=O)NN(c3ccccc3)C2=O)ccc1OCC(N)=O	.	.	19.1%	?
COc1ccc(NC(=O)CN(C)C(=O)/C=C/c2ccc(OCc3ccccc3)cc2)cc1	29.9µM*	-16.4%	26.9%	2.4%
N#CCSc1nnc(-c2ccccc2)n1-c1ccc(F)cc1	.	.	.	-4.6%
Cc1cccc(NC(=O)CSc2ccc(-c3ccco3)nn2)c1C	-14.4%	-18.8%	22.4µM*	-23.1%
Cc1ccc2cc(C(c3nnnn3Cc3ccccc3)N3CCc4ccccc43)c(=O)[nH]c2c1C (configuration not stated)	-13.9%	52.7%	50.1µM*	-17.7%
COc1cccc(-c2cc3onc(-c4ccccc4)c3c(=O)n2C)c1	-2.9%	5.6%	.	-0.1%
SMILES	PLK1 PBD inh	VDR inhibitor	Sfp inh	ALOX12 inh
Cc1ccc(S(=O)(=O)N2CCOCC2)cc1NC(=O)COc1ccc(C(=O)c2ccccc2)cc1	-7.6%	89.1µM*	.	196.0%
Cc1cc2nc(C)c(=O)n(C)c2cc1C	13.4µM*	?	0.5%	-7.8%
CC(C)CCNc1nc(-c2ccc3c(c2)NC(=O)CO3)cs1	.	.	.	16.1%
Cc1ccc(C(=O)C=Cc2cccc(C)c2)cc1	-3.4%	?	.	-7.6%
O=C(O)c1cc([N+](=O)[O-])ccc1-c1ccc([N+](=O)[O-])cc1C(=O)O	-18.8%	.	.	?
COc1ccccc1NC(=S)NCc1ccc(S(N)(=O)=O)cc1	-20.4%	-15.6%	10.4%	-18.1%
CCCNC(=O)c1nc(C)n(-c2cc(Cl)cc(Cl)c2)n1	-21.6%	9.7%	16.1%	?
Cc1ccc(N2C(=O)C3CCCN3C2=S)c(C)c1 (configuration not stated)	?	1.6%	.	-2.0%
CCCc1nnc(NC(=O)CCC(=O)NCCc2ccc(Cl)cc2)s1	-15.4%	-19.9%	16.6%	0.5%
Oc1ccc(O)c2c1C1c3ccccc3C2c2ccccc21	.	.	50.1µM*	.
COc1cc(/C=C(\C#N)C(=O)Nc2ccc(C(=O)O)cc2)ccc1OC(=O)c1cccc(F)c1	23.8µM*	?	?	0.0%
CCc1c(C)nc(N2CCN(c3ccc(Cl)cc3)CC2)[nH]c1=O	23.8µM*	?	14.1%	20.7%
Cc1ccc(S(=O)(=O)C(CNC(=O)C(=O)NCCc2ccc(F)cc2)c2cccs2)cc1 (configuration not stated)	.	8.3%	.	-4.7%
O=C1/C(=C/c2ccco2)SC(=S)N1CCC(=O)N1CCCCC1CCO (configuration not stated)	?	-20.7%	50.1µM*	44.7µM*
COc1ccc(C(=O)N2C=Cc3ccccc3C2C#N)cc1 (configuration not stated)	1.2%	.	.	0.3%
CCOC(=O)N1CCN(C(=O)/C=C/c2cccc([N+](=O)[O-])c2)CC1	29.9µM*	-0.3%	20.1%	2.2%
CC(CC(=O)N1CCc2ccccc21)S(=O)(=O)c1ccc2c(c1)NC(=O)CO2 (configuration not stated)	26.7µM*	-9.2%	9.3%	5.1%
CC(/C=C/c1ccco1)=N\NC(=O)c1cccnc1	-4.6%	-6.2%	56.2µM*	16.8%
Cc1cnc(CNc2ncncc2-c2ccc(C(=O)N(C)C)cc2)cn1	.	0.4%	-5.7%	-16.8%
Cc1ccc(S(=O)(=O)NNC(=O)c2sc(=S)n(C)c2C)cc1	-9.1%	10.0%	-0.1%	-3.8%
Cc1cc(OCc2nn[nH]n2)c2c(-c3ccccc3)cc(=O)oc2c1	-0.8%	-3.5%	19.1%	?
CC(=O)c1ccccc1OC(=O)CCN1C(=O)C2C3C=CC(C4CC34)C2C1=O (configuration not stated)	-12.4%	5.3%	-2.3%	-8.2%
CCCSC1=C(C#N)C(c2ccc(O)cc2)CC(=O)N1 (configuration not stated)	.	.	.	37.0%
NC(=O)C1CCN(C(=O)c2ccc(Cl)c(S(=O)(=O)NCc3ccco3)c2)CC1	-10.8%	0.1%	.	10.2%
COc1ccc(OCc2nnc3n2N=C(c2ccc(OC)cc2)CS3)cc1	?	-6.2%	11.3%	-23.2%
SMILES	PLK1 PBD inh	VDR inhibitor	Sfp inh	ALOX12 inh
FC(F)Sc1ccc(NC(=S)NCC2CCCCC2)cc1	-4.3%	4.5%	12.6%	15.8µM*
CSc1n[nH]c2nc3c(c(=O)n12)C1(CCCCC1)Cc1ccccc1-3	23.8µM*	-24.2%	17.8µM*	-18.7%
C=CCn1cc(C(=O)NCCCN(CC)CC)c(=O)c2cc(S(=O)(=O)N3CCC(C)CC3)ccc21	-10.1%	-13.4%	11.4%	-29.6%
Cc1cc(C)c(NC(=S)NCCCSC2CCCCC2)c(C)c1	23.8µM*	-2.2%	44.7µM*	25.1µM*
CN(C)CCOCC1(C)COc2ccc(C(=O)Nc3cccc(N(C)C)c3)cc2N1 (configuration not stated)	.	.	.	-1.9%[176 µM]
COCCCN(C(=S)Nc1cc(Cl)cc(Cl)c1)C(C)c1ccncc1 (configuration not stated)	21.2µM*	?	25.1µM*	-3.8%
Cc1ccc(-n2nc3c(c2NC(=O)c2ccco2)CS(=O)(=O)C3)c(C)c1	-9.3%	-2.0%	16.2%	?
COCCCN(C(=S)Nc1cc(Cl)cc(Cl)c1)C(C)c1ccccn1 (configuration not stated)	16.8µM*	?	25.1µM*	-19.8%
CCN1/C(=C/C=C/c2oc3ccc(-c4ccccc4)cc3[n+]2CC)Oc2ccc(-c3ccccc3)cc21	-110.0%	23.0%	11.2µM*	?
O=C(Cc1cc(=O)[nH][nH]1)N/N=C/c1c(Cl)cccc1Cl	16.8µM*	-26.6%	50.1µM*	?
